Compound activity (PubChem)
Hits are enriched below; roughly 7.5% of the tested compounds scored in any of these assays.
ELG1 DNA repair – blocks ELG1-dependent DNA repair in HEK293T cells | HEK293T ELG1-luciferase reporter, luminescence, 16 h; DNA damage induced by 5-fluorouridine | Potency, µM (doses to about 46.1 µM), hits mostly inhibitors | 2.3% of 330,000 active | AID 504467; note: nearly all actives have a fitted effect of over 55% in size
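5-Fluorouridine DNA damage + compound/DMSO, 2,000 cells/well, 16 h, 37 °C/5% CO2. ONE-Glo, 30 min RT, luminescence. Readout = decrease in reporter signal.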
B2AR arrestin – beta2AR (human) beta-arrestin recruitment activity. P07550. beta-arrestin recruitment to beta2AR, cell-based reporter. Potency, µM (titrated, usually from 46.1 µM), actives largely listed as activators. 0.02% of 330,000 active; note: nearly all actives have a fitted effect of over 65% in size
VP16 counter – counter-screen for ROR gamma inhibitors: Gal4-VP16 reporter | 3.5% of 310,000 active | Potency, µM (series often up to 53.6 µM), usual class: inhibitors | Drosophila S2 Gal4-VP16 UAS-luciferase, luminescence, 20 h;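 note: Gal4-VP16 expression switched on by copper sulfate through the metallothionein promoter; nearly all actives have a fitted effect of over 50% in size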
RORg inh – ROR gamma (mouse) transcription inhibition; Drosophila S2 Gal4-RORgamma UAS-luciferase reporter, 20 h; 5.4% of 310,000 active; Potency, µM (doses to about 53.6 µM), actives largely listed as inhibitors; P51450; note: nearly all actives have a fitted effect of over 60% in size
Target sequence (P51450 whole entry, looked up, the tested form may be a part): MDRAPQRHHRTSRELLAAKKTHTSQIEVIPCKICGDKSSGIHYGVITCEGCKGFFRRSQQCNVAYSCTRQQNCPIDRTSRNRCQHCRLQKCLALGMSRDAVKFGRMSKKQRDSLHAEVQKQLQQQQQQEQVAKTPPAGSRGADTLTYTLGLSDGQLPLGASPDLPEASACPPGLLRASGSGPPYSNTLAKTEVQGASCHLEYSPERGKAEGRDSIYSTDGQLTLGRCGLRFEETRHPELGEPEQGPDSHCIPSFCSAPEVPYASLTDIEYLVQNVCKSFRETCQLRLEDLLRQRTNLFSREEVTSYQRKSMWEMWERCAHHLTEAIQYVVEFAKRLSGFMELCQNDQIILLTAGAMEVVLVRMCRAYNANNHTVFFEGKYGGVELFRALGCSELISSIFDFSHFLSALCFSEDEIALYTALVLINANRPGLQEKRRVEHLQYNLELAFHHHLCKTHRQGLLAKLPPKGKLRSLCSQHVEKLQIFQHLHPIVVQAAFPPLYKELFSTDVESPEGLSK
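Schneider cells (Drosophila), stable Gal4 DBD–ROR gamma + UAS-luc; 1 hr cmpd preincubation; Cu2+ induction 700 uM final; 20 hr ambient; luminescence.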
TSHR antag – antagonists of human thyroid stimulating hormone receptor | TSHR-expressing cells, TSH-stimulated cAMP HTRF, 2 h; stronger effect = lower value | activity change, negative = inhibition, % at 11.5 µM | 0.2% of 330,000 active;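 active = activity change below a set negative limit, meaning inhibition stronger than a set level, cut at about -70% in these data; inconclusive = activity change between two set negative limits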
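Freshly harvested TSHR cells receive pin-tooled compound, then EC80 TSH at 4nM final. After 2 hours at 37 deg C, antibody in lysis buffer and cAMP-d2 are added; 30 minutes at ambient temperature precede the HTRF read.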
Hits are given with their value; – = inactive; ? = inconclusive; · = not tested or not shown; [ ] = another dose, or the depositor's remark. Unless noted, calls come from the whole dose curve; as a rule, active = well fitted curve in the direction sought with a large enough effect; inconclusive = small, poorly fitted or top-dose-only effect, or another doubt; inactive = no such curve, though single readings can be large; an effect the other way counts as inactive or inconclusive.

SMILES | ELG1 DNA repair | B2AR arrestin | VP16 counter | RORg inh | TSHR antag
COc1ccc(-c2cn3c(C)c(C(=O)Nc4cccc(C)n4)sc3n2)cc1 | ? | – | 11µM | 7.1µM | –
O=C(CCN1CCC(c2ccc(Cl)s2)=N1)c1ccc(Cl)s1 | – | – | – | – | –
CCOc1cc(C(=O)Nc2cc(C)ccn2)cc(OCC)c1OCC | ? | – | ? | 16µM | –
Cc1ccc(S(=O)(=O)N2CCOCC2)cc1NC(=O)CSc1ncccn1 | – | – | · | · | –
Cc1cccc(-c2nc(=S)c3c(n2Cc2ccco2)CCCC3)c1 | – | – | ? | 11.2µM | –
CNC(=S)N/N=C/c1cc(Br)cc(Br)c1O | ? | – | 3.2µM | 3.2µM | –
COc1ccc(C(=O)CC(=O)C(=O)Nc2ccccc2OC)cc1 | ? | – | 4.5µM | 5.6µM | –
C=C1C(=O)C=C2CN(C(=O)c3ccccc3)[C@@](Cc3ccc(F)cc3)(C(=O)OC)[C@@H]12 | 2.9µM | – | 1.4µM | 3.2µM | –
S=c1nc(C2CCCCC2)[nH]c2ccccc12 | – | – | 8.91µM | 0.631µM | –
O=C(NCCc1ccccc1)C(c1cccs1)N(C(=O)c1csnn1)C1CC1 (centres undefined) | – | – | – | – | –
C=CCN(C(=O)c1oc2c(Cl)cc(C)cc2c1C)C1CCS(=O)(=O)C1 (centres undefined) | ? | – | – | – | –
O=C(Cc1ccccc1)Nn1c(-c2ccccc2)nc2ccccc2c1=O | – | – | – | – | –
COc1cc2sc(-c3ccc(S(C)(=O)=O)cc3)c(C(=O)NCc3ccc(C)o3)c2cc1OC | 18µM | – | · | · | –
O=C(COc1ccc(Br)cc1Br)NC(=S)N1CCCc2ccccc21 | ? | – | – | – | –
CCCc1ccc(-c2cc(C(=O)N3CCN(c4ccccn4)CC3)c3ccccc3n2)cc1 | ? | – | 14.1µM | 11.2µM | –
CCN(CC)C(=S)NC(=O)c1ccc(Cl)cc1Cl | – | – | 1.58µM | 0.794µM | –
CCOC(=O)N1CCC(NC(=O)CS(=O)Cc2nc(-c3ccc(Cl)cc3)oc2C)CC1 (centres undefined) | ? | – | – | – | –
O=C(CNC(=S)NC(=O)c1ccccc1)c1ccccc1 | ? | – | ? | 11µM | –
O=C(N/N=C/c1ccc([N+](=O)[O-])o1)c1cc2ccccc2o1 | ? | – | ? | ? | –
Cc1ccc2occ(/C=N/NC(=O)c3ccccc3Br)c(=O)c2c1 | – | – | – | – | –
COC(=O)c1cnn(-c2ccc(C(=O)Nc3ccc(C(C)=O)cc3)cc2)c1N | · | – | · | · | –
CCCCNC(=O)c1cccc(S(=O)(=O)N2CC3(C)CC2CC(C)(C)C3)c1 (centres undefined) | – | – | · | · | –
CN1CCN(c2ncc3nc(-c4ccc(F)cc4)c(=O)n(Cc4cccs4)c3n2)CC1 | · | · | – | ? | ·
O=C(C1CCCCC1)N1CCN(c2ccnc3cc(Cl)ccc23)CC1 | 12µM | – | ? | – | –
CCN(CC)c1ccc2cc(NC(=O)CCC(=O)O)c(=O)oc2c1 | – | – | 1.26µM | 0.794µM | –
SMILES | ELG1 DNA repair | B2AR arrestin | VP16 counter | RORg inh | TSHR antag
O=C(CSc1ccc(Br)cc1)NC1CCCCCC1 | ? | – | · | · | –
Cc1ccc(C)c(OCCn2cc(/C=C(\C#N)C(=O)NCc3cccs3)c3ccccc32)c1 | 5.8µM | – | – | – | –
CC(=O)Nc1ccc(C2=NN(CC#N)C(=O)SC2)cc1 | – | – | – | – | –
Nc1ccc(-c2nc3ccc(N)cc3s2)cc1 | ? | – | 7.9µM | ? | –
c1ccc(-c2nn3c(Cn4cnc5ccccc54)nnc3s2)cc1 | – | – | –[0.365 µM] | 0.0708µM | –
C=C1c2ccccc2O[C@H](C(=O)OCC)C1OC (mixture of isomers) | · | · | – | – | ·
Cc1cccc(NC(=O)CSc2nc(-c3ccco3)nc3cc(=O)[nH]n23)c1 | · | – | · | · | –
COc1ccc(-n2ncc(Cl)c(Cl)c2=O)cc1 | ? | – | ? | 2µM | –
CC(=O)Nc1ccc(C(=O)CCl)cc1 | – | – | ? | 4.5µM | –
Cc1ccc(Nc2cc(C)nn2-c2nc(C)cc(C)n2)cc1 | 15µM | – | 3.2µM | ? | –
CCN(CC)S(=O)(=O)c1ccc2oc(SCC(=O)Nc3cc(C)on3)nc2c1 | 10µM | – | · | · | –
O=C(N/N=C/c1ccc([N+](=O)[O-])o1)c1ccncc1 | ? | – | ? | ? | –
CN(C)c1ccc(C(=S)N2CCN(Cc3ccccc3)CC2)cc1 | – | – | – | 13µM | –
COc1cccc(N2CN(C3CCCCC3)CNC2=S)c1 | – | – | – | ? | –
Cc1ccc(C)c(-c2nnc(NC(=O)Cc3ccc(F)cc3)o2)c1 | – | – | 0.56µM | 0.63µM | –
Cn1nc(-c2ccc(C(=O)NCCO)cc2)c2ccccc2c1=O | ? | 5.62µM | – | ? | –
CC(C)(C)OC(=O)NCCCC[C@H](NC(=O)c1nc[nH]c1C(=O)NCc1ccc(CNC(=O)OC(C)(C)C)cc1)C(=O)OC(C)(C)C | ? | – | – | ? | –
COc1ccc(O[C@H]2C=C[C@@H](c3ccccc3)O[C@H]2CO/N=C2/[C@H]3O[C@@H]3[C@@H](O)[C@H]3[C@H]2CCn2c(=O)n(-c4ccccc4)c(=O)n23)cc1 | · | · | –[10 µM] | –[10 µM] | ·
CCOC(=O)c1cc(-c2cccs2)nc2c1c(C)nn2-c1ccccn1 | ? | – | 7.1µM | 1.8µM | –
Cc1cc(=O)n2[nH]c(N)c(N=Nc3ccccc3F)c2n1 | – | – | – | 10µM | –
CC1CCCCC1NC(=O)CCCCCn1c(=S)[nH]c2ccccc2c1=O (centres undefined) | ? | – | – | 16µM | –
O=C(C(=O)N1CCN(c2cccc(Cl)c2)CC1)c1cn(CC(=O)N2CCOCC2)c2ccccc12 | – | – | – | – | –
Cc1cccc(Cc2cnc(NC(=O)C3=NCCN3)s2)c1 | ? | – | 7.9µM | 3.5µM | –
COc1ccccc1CNC(=O)CN(C)S(=O)(=O)c1ccc(Br)s1 | – | – | – | – | –
COc1ccccc1CCC(=O)OCC(=O)NC1CC1 | – | – | · | · | –
CCOc1ccc(CSC(=N)N)cc1Cl | – | – | – | – | –
O=C(CSc1nnc2scc(-c3ccccc3)n12)N1CCN(Cc2ccccc2)CC1 | – | – | – | 8.9µM | –
C=CCCCCCCCCc1nc(SCC(C)=O)n[nH]1 | 23µM | – | – | – | –
Cc1ccc(NC(=S)NCCCN2CCOCC2)cc1C | – | – | – | – | –
